Source: PubChem BioAssay (NCATS)
Inconclusive results are not listed. Active and inactive are the calls of the source. Calls follow the shape of the dose curve; as a rule, active = well fitted inhibition curve with a large enough effect; inconclusive = small, poorly fitted or top-dose-only effect; inactive = flat fitted curve, though single readings scatter.

experiment: qHTS for Inhibitors of Plasmodium falciparum (HB3) proliferation (AID 504318); also: nearly all actives have a fitted effect of over 60% in size;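 as to activity change, negative = inhibition: 0% = DMSO vehicle and -100% = artemisinin control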; conditions: P. falciparum HB3 in erythrocytes, SYBR Green DNA, 72 h; series mostly up to 7.21 µM; activity change, negative = inhibition: at the top concentration
Source text: Plasmodium falciparum is a virulent malarial parasite that kills 1-2 million people worldwide each year. Malaria not only inflicts tremendous suffering and morbidity on the human population, but has dramatically influenced the course of civilization with profound sociological and economic implications (Shah, S. 2010). Transmitted by mosquitoes, the sporozoite form of the parasite enters the blood stream to infect hepatocytes, where they become merozoites that infect red blood cells (erythrocytes). Within erythrocytes, merozoites begin a […] cycle of growth and division, after which the parasite is released to infect new red blood cells. Gametocytes, which form within erythrocytes as well, circulate in the bloodstream and are ingested by the mosquito, thereby completing the life cycle (see CDC website). To profile malarial lines for differential chemical responses and to identify inhibitors of malarial growth, an assay that measures P. falciparum growth and replication within erythrocytes was employed. This assay uses a DNA binding fluorescent dye (SYBR Green) to detect parasite DNA following cell lysis. Because mature erythrocytes lack DNA, only Plasmodium-derived DNA is detected. The P. falciparum line cp250, derived from a malarial isolate from Cambodia, (Mu, J., et al. 2010) was added to the panel of lines, Dd2, HB3, 7G8 and GB4 in this study. Laboratory of Assay Development and Screening Technology [ADST] and NIH Chemical Genomics Center [NCGC] Boston University, Chemistry Department, Center for Chemical Methodology and Library Development [CMLD-BU] NIH National Institute of Allergy and Infectious Diseases [NIAID]
ADST Assay Protocol Summary: The 1536-well SYBR Green viability assay was based on the method of Bennett et al (2004) and described previously in 1536-well format (Yuan J., et al. 2009). For screening 3 ul culture medium was dispensed into 1536 well black clear bottom plates (Aurora Biotechnologies) using a Multidrop Combi (Thermo Fisher Scientific Inc.), 23 nL compounds in DMSO were added by a pin transfer (Cleveland, P.H. and Koutz, P.J, 2005) using a pin tool-based delivery system (Kalypsys), and 5 ul of erythrocytes infected with P. falciparum one of five lines (cp250, Dd2, HB3, 7G8 or GB4, 0.3% parasitemia, 2.5% hematocrit final concentration) were added. The plates were incubated at 37C in a humidified incubator in 5% CO2 for 72 h, and 2 ul lysis buffer (20 mM Tris HCl, 10 mM EDTA, 0.16% saponin, 1.6% triton X, 10X SYBR Green I (supplied as 10,000X final concentration by Invitrogen) was added to each well. The plates were mixed for 25 sec with gentle shaking and incubated overnight at room temperature in the dark. The following morning, fluorescence intensity at 485(14) nm excitation and 535(25) nm emission wavelengths was measured on an EnVision (Perkin Elmer) plate reader. Plate reads were normalized relative to the control inhibitor (0.29 uM artemisinin) and vehicle (DMSO) wells present on each plate and then corrected by an algorithm using vehicle-only control plates at the beginning and end of the compound plate stack. References Shah, S. (2010). The Fever: how malaria has ruled humankind for 500,000 years. New York, Sarah Crichton Books. CDC web site, http://www.cdc.gov/malaria/about/biology/index.html Mu, J., Myers, R.A., Jiang, H., Liu, S., Ricklefs, S., Waisberg, M., Chotivanich, K., Wilairatana, P., Krudsood, S., White, N.J., et Plasmodium falciparum genome-wide scans for positive selection, recombination hot spots and resistance to antimalarial drugs Nature Genetics 2010, 42, pp 268-271 Bennett TN, Paguio, M., Gligorijevic, B., Seudieu, C., Kosar, A. D., Davidson, E., and Roepe, P. D. Novel, rapid, and inexpensive cell-based quantification of antimalarial drug efficacy Antimicrobial Agents Chemother. 2004, 48(5): pp 1807-10 Yuan J, Johnson RL, Huang RL, Wichterman J, Jiang HY, Hayton K, Fidock DA, Wellems TE, Inglese J, Austin CP, Su XZ. […]
Potency is read from the fitted curve at half-maximal effect.

| SMILES | activity change, negative = inhibition | Potency |
| --- | --- | --- |
| CCOC(=O)CN1C(=O)[C@]2(OCCC=C[C@@H]2C)c2ccccc21 | -1.77% (inactive) | – |
| COC(=O)CC=C[C@@H](C)[C@H](OC)c1cc(OC)ccc1Br | -6.12% (inactive) | – |
| COC(=O)CCC(=O)OC1(C)C(=O)C2=COC(c3ccc(OC)cc3)=CC2=C(Br)C1=O (stereo not given) | 13.9% (inactive) | – |
| COC(=O)[C@H](COC(C)(C)C)NC(=O)O[C@@H]1C(=O)c2ccc(OC)cc2O[C@H]1c1ccc2c(c1)OCO2 | -6.21% (inactive) | – |
| COC(=O)CC=C1c2ccccc2[C@@H](OC)[C@@H]1C | – | inactive |
| CCCCn1c(C)cc2c(c1=O)[C@H]1O[C@](c3ccsc3)(Cc3cc(OC)c(OC)cc31)O2 | 5.38% (inactive) | – |
| CC1=CC[C@@H](C)O[C@@]2(C1)C(=O)Nc1ccccc12 | – | inactive |
| COC(=O)N(C=Cc1ccc(OC)cc1)CCc1ccc(OC)c(OC)c1 | 6.24% (inactive) | – |
| O=C1[C@@H]2[C@H]3[C@H](O)[C@H](O)CC(=NOC[C@@H](O)COCc4ccco4)[C@@H]3CC[C@H]2C(=O)N1C[C@@H]1CCCO1 | -0.0305% (inactive) | – |
| COC(=O)N[C@H](C(C(=O)OC)=C(C)NCc1ccccc1)c1ccco1 | -1.55% (inactive) | – |
| COc1cccc([C@H]2Oc3ccc(OC)cc3C(=NOC[C@@H](C)[C@H](OCc3ccccc3)C(C)C)[C@H]2O)c1 | -3.57% (inactive) | – |
| COC(=O)CC1c2ccccc2C=C(C2CC2)N1C(=O)OC (stereo not given) | – | inactive |
| C[C@@H]1C[C@](C)(C(=O)c2ccc3c(c2)OCO3)C=C1c1ccc2c(c1)OCO2 | -7.35% (inactive) | – |
| COCC1=C(C(=O)OC)C(c2ccccc2)N(C(C)=O)C(=O)N1 (stereo not given) | -3.65% (inactive) | – |
| COC(=O)C1=C(C(=O)OC)[C@@H]2N(C)c3ccccc3[C@@]23C[C@@H](CO)N(C(=O)c2ccc(Br)cc2)C3=N1 | -6.74% (inactive) | – |
| CC(C)=CCN1C(=O)[C@]2(O[C@H](COc3ccccc3)CC3=C2CCC3)c2ccccc21 | – | 1690 nM (active) |
| CCN1C(=NCc2cccc(Cl)c2)N[C@@H](CCc2ccccc2)[C@H](C(=O)OC)[C@H]1C | 4.96% (inactive) | – |
| CCC(C)CN1C(=O)NC(c2ccccc2)C(C(=O)OC)=C1C (stereo not given) | -1.33% (inactive) | – |
| COC(=O)CC1=CO[C@@H](O)[C@@H]2C(CO)=CC[C@@H]12 | -5.72% (inactive) | – |
| C=CC(=O)N1C(=O)c2ccccc2S1(=O)=O | 7.98% (inactive) | – |

| SMILES | activity change, negative = inhibition | Potency |
| --- | --- | --- |
| COc1ccc(C(=O)[C@]2(C)C=C(c3ccc(OC)cc3)[C@H](C)C2)cc1 | -1.63% (inactive) | – |
| COc1cc(C(NC(=O)C(F)(F)F)c2cc3ccccc3o2)cc(OC)c1OC (stereo not given) | – | inactive |
| COC(=O)C(C(C)=O)[C@@H](NC(=O)NCc1ccccc1)c1ccccc1 (stereo not given in full) | -1.57% (inactive) | – |
| COc1ccc2c(c1)O[C@@H](c1ccc3c(c1)OCO3)[C@H](OC(=O)Nc1ccc(OC(F)F)cc1)C2=O | -9.47% (inactive) | – |
| CCN1C(=NCc2ccccc2)NC(c2cccc(C(F)(F)F)c2)C(C(=O)OC)=C1C (stereo not given) | 3.73% (inactive) | – |
| CCN1C(=O)NC(c2ccco2)C(C(C)=O)=C1C (stereo not given) | -1.01% (inactive) | – |
| CC(=O)C1=CN(CCc2c[nH]c3ccccc23)C(=O)NC1c1ccccc1 (stereo not given) | -4.18% (inactive) | – |
| O[C@@H]1CO[C@@H](C=Cc2ccccc2)[C@H]1OCc1cccc(Br)c1 | -5.78% (inactive) | – |
| OC[C@H]1O[C@H](C#Cc2ccccc2)C=C[C@@H]1O | 4.25% (inactive) | – |
| CC(=O)C1=C(C)N(CCC=Cc2ccccc2)C(=O)NC1c1ccccc1 (stereo not given) | -10.6% (inactive) | – |
| COc1cc2c(cc1OC)CSC1C(=O)N(C)C(SC2)C(=O)N1C | -4.41% (inactive) | – |
| CC(C)=CCCC(C)=CCON=C1C[C@@H](O)[C@@H](O)[C@@H]2[C@H]3C(=O)N(C[C@@H]4CCCO4)C(=O)[C@@H]3CC[C@@H]12 | -14.6% (inactive) | – |
| O=C1OC2(CCCCC2)CC2=C1[C@H]1O[C@](c3ccsc3)(Cc3ccccc31)O2 | -1.22% (inactive) | – |
| C=CCCN1C(=O)NC(c2ccccc2)C(C(=O)OC)=C1C (stereo not given) | -3.01% (inactive) | – |
| COc1ccc(C(=O)CC(=O)c2c(O)cc(OC)cc2OC)cc1 | 7.4% (inactive) | – |
| CCN1C(=NCc2cccc(C(F)(F)F)c2)NC(c2cccc(C(F)(F)F)c2)C(C(=O)OC)=C1C (stereo not given) | -12.7% (inactive) | – |
| CC(CCC#N)[N+](=O)[O-] (stereo not given) | -4.01% (inactive) | – |
| COC(=O)N1C(c2ccccc2)=Cc2ccccc2C1CC(C)=O (stereo not given) | 3.07% (inactive) | – |
| COC(=O)C1=C[C@]2(c3ccccc3C[C@H](OC)[C@@H]2C)[C@H]2C=C[C@H]1C2 | -13.5% (inactive) | – |
| COC(=O)C12CC3(CCC4C5C(C(OCc6ccccc6)C41)C52)OCCO3 (stereo not given) | 6.66% (inactive) | – |
